# Reference: PubChem BioAssay (NCI)
# The panel holds about 83,000 compounds, 20% with a hit somewhere; the sample as a whole holds those more often.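 Treatment: one concentration, 48 hours, 96-well format. Scoring: percent growth, with anything below 10 considered active.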 Values without a mark were called inactive. The source made the active and inactive calls.
# Test system: HL-60(TB) leukemia
# Assay: NCI-60 one-dose screen, 48 h (100 = growth as untreated, 0 = no growth, -100 = all killed)
# Conditions: 10 µM unless noted
# Procedure: Growth inhibition of the HL-60(TB) human tumor cell line is measured as a screen for anti-cancer activity. Cells are grown in 96 well plates and exposed to the test compound for 48 hours. Compounds are tested at a single concentration, which is 10^-5 M for most compounds. The reported endpoint is percent growth (GI% or GIPRCNT), where numbers from 0 - 100% represent growth inhibition, and numbers from -100% - 0 represent cell death. For example, a value of 40 represents 60% growth inhibition. A value of 0 means no net growth occurred over the course of the experiment. A value of -40 indicates 40% of cells at the beginning of the experiment died by the end of the experiment. A value of -100 means all cells are dead at the end of the experiment.
# NCI-60 Human Tumor Cell Lines Screen was performed using the standard one-dose NCI protocol, which is described in more detail at https://dtp.cancer.gov/discovery_development/nci-60/default.htm.
# Compounds with GIPRCNT values below 10 were considered active. Activity score was based on GIPRCNT using the following formula: […]
# Score is 0 for GIPRCNT values of 100 or above, 50 for GIPRCNT values of 0, and 100 for GIPRCNT values of -100.
row,Structure (SMILES),growth
1,O=C(c1nc2ccccc2[nH]1)C1C(c2cccc([N+](=O)[O-])c2)C2CC3CCCCC3N2[C@@]12C(=O)Nc1cc(Cl)ccc12 (stereo not given in full),4.05% (active)
2,CCN(CC)CCNC(=O)n1cc(-c2ccncc2)c(-c2ccc(Cl)c(OC)c2)n1,95.9%
3,O=S(=O)(Nc1ccc2ccccc2c1)c1ccc(-c2cnc(C3CC3)o2)cc1,-28% (active)
4,CC1=C(C(=O)Nc2ccccc2)C(c2ccc3c(c2)OCCO3)NC(=O)N1 (stereo not given),106%
5,NCCSC(C[N+](=O)[O-])c1ccccc1Cl (stereo not given),31.8%
6,O=C(Nc1ccccc1)c1cc(-n2cnc([N+](=O)[O-])c2)cc(-n2cnc([N+](=O)[O-])c2)n1,96.4%
7,CCN(C(=O)CN1CCN(c2cc3c(cc2F)c(=O)c(C(=O)O)cn3CC)CC1)c1nc(-c2ccccc2)cs1,-39.2% (active)
8,COc1cc(C2NN=C3c4ccccc4CCC32)cc(OC)c1OC (stereo not given),74.1%
9,CCOc1c(C#N)nnc2c(C#N)c(NC(=O)c3ccccc3)nn12,104%
10,C#Cc1cccc(NC(=O)c2ccc(Cl)cc2Cl)c1,72.5%
11,O=C(Nc1ccc(Cl)cc1F)c1cc(Cl)ccc1O,-48% (active)
12,NS(=O)(=O)c1ccc(CN=C2NC(=O)S/C2=C\c2ccc(Br)cc2)cc1,97.5%
13,O=C(Nc1cccc(C(F)(F)F)c1)C(Cl)Cl,94.1%
14,Clc1cccc(Cl)c1CSc1nc2ccccc2n2cccc12,94.3%
15,Cc1ccc(Cn2c(O)c(N=NC(=O)c3ccc(S(N)(=O)=O)cc3)c3ccccc32)cc1,98.6%
16,Cc1cn(-c2nc3c(c(NCc4ccccc4)n2)COCC3)c2cccc(C(N)=O)c12,71.1% [0.5 µM]
17,NC(=O)c1cc(Cl)ccc1NC(=O)/C=C/c1ccccc1,-30.8% (active)
18,CCCCS(=O)(=O)c1cc(Nc2ccc(O)c3c2C(=O)c2ccccc2C3=O)ccc1C,75%
19,Cc1nn(-c2ccccc2)c2nc(N)c(C3=NCCO3)nc12,102%
20,Nc1nc(Nc2ccc(OCc3cccc(F)c3)cc2)c2c(n1)[nH]c1ccc(O)cc12,-64.8% (active)

row,Structure (SMILES),growth
1,O=C(O)C(SC(C(=O)O)c1ccccc1)c1ccccc1 (stereo not given),95%
2,Cc1ccc(-c2nc3c(N=Nc4ccc(S(N)(=O)=O)cc4)c(N)nn3c(N)c2C#N)cc1,2.71% (active)
3,CC(=O)OCC1=CC2OC(=O)C3=COC(OC4OC(CO)C(O)C(O)C4O)C1C32 (stereo not given),120%
4,COc1ccc(/C=C2/C(=O)ON=C2C)cc1,103%
5,COc1cc2oc(-c3cccc(C(=O)Nc4ccc5c(c4)OCO5)c3)cc(=O)c2c(O)c1OC,94.3%
6,CN1Cn2c(ccc2C(F)(F)F)C(=O)CS1(=O)=O,108%
7,CCCCNc1ccc(Nc2ccccc2)cc1,16.5%
8,C#CCNC(=O)c1cccc2c1cc(C)n2-c1nc2c(c(NCc3ccccc3)n1)CCCC2,0.47% (active)
9,O=C(/C=C/c1ccccc1Br)c1cccc(OCCCCOc2cccc(C(=O)/C=C/c3ccccc3Br)c2)c1,92%
10,COc1cc(NCCCCCN=C(N)NC(N)=NC(C)C)c2ncccc2c1,1.51% (active)
11,Nc1nc(N)c2nc3c(nc2n1)CCCCCCCCCC3,33.4%
12,O=C(/C=C/c1ccccc1)C(Br)C(Br)c1ccccc1 (stereo not given),-41.8% (active)
13,O=[N+]([O-])c1cccc(-c2nc3sccn3c2-c2ccnc(NCCCNS(=O)(=O)c3ccc(C(F)(F)F)cc3)n2)c1,0.27% (active)
14,O=C(NCCCNc1cc(-c2cn(-c3ccccc3)nc2-c2cccc(O)c2)ccn1)c1ccccc1,8.91% (active)
15,Nc1ccc(Nc2nccc(-c3ccc4ccccc4c3)n2)cc1,21.2%
16,CCOC(=O)C(=CCC(C)C)C(=O)OCC,40.5%
17,CC(=O)NC(N)=S,70.8%
18,CCCn1nc(C(=O)N(C)Cc2ccccc2)c2c1CCC(N1CCc3ccccc31)C2 (stereo not given),98%
19,Cc1ccncc1C(=O)O,106%
20,COc1cccc(C2CC(=O)Nc3cc4c(cc32)CCC4)c1OC (stereo not given),10.4%
